Measurements published in PubChem BioAssay (NCI).
This is part of a sample that, as a whole, favours compounds with a hit. Of some 83,000 tested, about 20% had one in any assay.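 Single-concentration screen, 48 h exposure, 96-well plates. Endpoint: percent growth. Below 10 = active.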 Values without a mark were called inactive. Active and inactive are the calls of the source. Where a SMILES comes first, the peptide text is derived from it. Bridges are numbered along the chain shown (N, C = ends). [ ]: non-standard residue; d: D form. The star is where a group is joined. ξ: configuration not given here. ξNMePhe(4-NMe2) = CNC(Cc1ccc(N(C)C)cc1)C(=O)O; Picolinoyl(3-OH) = O=C(c1ncccc1O)*; ξPip(4-oxo) = O=C1CCNC(C(=O)O)C1; Phg = N[CH](C(=O)O)c1ccccc1; Abu = CC[CH](N)C(=O)O

Key:
Assay in all cases: NCI-60 one-dose screen, 48 h (100 = growth as untreated, 0 = no growth, -100 = all killed)
[1] = system: T-47D breast; details: 10 µM
[2] = system: BT-549 breast; details: 10 µM
[3] = system: MDA-MB-435 melanoma; details: 10 µM
[4] = system: SW-620 colon; details: 10 µM
[5] = system: MCF7 breast; details: 10 µM unless noted
[6] = system: HCT-116 colon; details: 10 µM
[7] = system: KM12 colon; details: 10 µM
[8] = system: HCC-2998 colon; details: 10 µM

Structure (SMILES)	growth [1]	growth [2]	growth [3]	growth [4]	growth [5]	growth [6]	growth [7]	growth [8]
C=CCOC(=O)C(=O)OCC=C	93.9%	101%	120%	103%	101%	101%	102%	–
CC(=O)c1ccc(C)c(N)c1	99.8%	94.7%	114%	101%	97.1%	94.2%	97%	–
N#Cc1ccc(NC(=O)Nc2cccc(C#N)c2)cc1	66.9%	108%	78.8%	95.8%	82.8%	82.5%	102%	–
Nc1ncnc2[nH]ncc12	6% (active)	-32.8% (active)	15.2%	17.5%	7.48% (active)	5.13% (active)	18%	–
CC(CC(=O)c1ccccc1)c1ccccc1 (stereo not given)	104%	107%	99.8%	102%	105%	106%	113%	–
CN(c1ccccc1)c1ncnc2c1ncn2C	100%	101%	106%	97.9%	97.8%	104%	108%	–
NNc1ccccc1C(=O)O	107%	103%	116%	101%	104%	112%	108%	–
O=C1c2ccccc2C(=O)N1OCc1ccccc1	92.1%	118%	110%	107%	99.5%	99.8%	105%	–
CCOC(=O)C1=C(C)NC(=O)NC1c1cccs1 (stereo not given)	102%	123%	125%	105%	101%	116%	109%	–
O=C(NCCNC(=O)c1ccc(Cl)cc1Cl)c1ccc(Cl)cc1Cl	99.3%	111%	106%	113%	102%	104%	105%	–
N#CSc1cc(S(N)(=O)=O)ccc1N	104%	98.6%	120%	107%	94.5%	102%	107%	–
Cc1cc2ccccc2c(O)c1C#N	88.8%	97.6%	108%	104%	99.3%	105%	105%	–
O=C(O)CCC(NC(=O)OCc1ccccc1)C(=O)O (stereo not given)	98.5%	119%	104%	101%	93%	111%	105%	–
CC(O)COc1ccc(-c2ccccc2)cc1 (stereo not given)	94%	104%	104%	103%	100%	97.7%	105%	–
O=[N+]([O-])c1ccc(S(=O)(=O)NN=C2CCCCC2)cc1	107%	95.5%	114%	114%	102%	97.8%	110%	–
CCCCCCCCOC(=O)c1ccccn1	96.4%	94.5%	116%	98.3%	96.2%	94.2%	103%	–
COc1ccc(C(O)c2ccccc2)cc1 (stereo not given)	87.3%	121%	102%	90.3%	97.5%	110%	93.7%	–
OC(c1ccccn1)C(O)c1ccccn1 (stereo not given)	109%	106%	115%	109%	101%	106%	109%	–
CC(=O)OCC(=O)[C@@]1(O)CC[C@H]2[C@@H]3CC[C@@H]4C[C@H](O)CC[C@]4(C)[C@H]3C(=O)C[C@@]21C	108%	102%	103%	103%	108%	99.9%	112%	–
O=c1[nH]c(O)c(/C=C2/C=Nc3ccccc32)[nH]1	85.5%	107%	102%	104%	56.3%	96.4%	88.4%	–

Structure (SMILES)	growth [1]	growth [2]	growth [3]	growth [4]	growth [5]	growth [6]	growth [7]	growth [8]
CC1(C)Nc2cccc3c(N=Nc4ccc(N=Nc5ccccc5)c5ccccc45)ccc(c23)N1	76.7%	124%	109%	89.4%	79.4%	70.5%	106%	–
FC(F)(F)c1ccc2c(c1)N(CCCN1CCN(C3CC3)CC1)c1ccccc1S2	87.8%	61%	57.7%	38.9%	77.3%	42.7%	59.6%	–
S=c1nn[nH]c2ccccc12	109%	106%	120%	113%	99.2%	103%	101%	–
OCCN1CCOCC1	106%	115%	116%	113%	94.8%	97.2%	111%	–
CCC1NC(=O)C(NC(=O)c2ncccc2O)C(C)OC(=O)C(c2ccccc2)NC(=O)C2CC(=O)CCN2C(=O)C(Cc2ccc(N(C)C)cc2)N(C)C(=O)C2CCCN2C1=O (stereo not given) (tested in a mixture with another compound) ({Picolinoyl(3-OH)}-T[Abu]P[ξNMePhe(4-NMe2)][ξPip(4-oxo)][Phg]; ester 1-C; configuration not given here)	64.8%	54.6%	57.1%	68.3%	46.5%	34.2%	74.9%	–
COc1cc2c(cc1O)CC[C@@H]1C2CC[C@@]2(C)C1CC[C@@H]2O (stereo not given in full)	31.1%	23.4%	-46.9% (active)	12.1%	16.4%	7.39% (active)	33.5%	–
O=C(O)c1ccnc(Br)c1	96.9%	105%	104%	103%	91.7%	103%	103%	–
C[N+](C)(C)C(=O)c1ccccc1	90.4%	101%	114%	107%	96.2%	97.9%	112%	–
O=C(/C=C\c1ccc(O)cc1)c1ccccc1	84.6%	37.4%	95%	101%	80.8%	78.2%	71%	–
NC(=O)c1ccc(N=C(N)N=C(N)N)cc1	95.7%	108%	85%	104%	92.7%	105%	99.3%	–
Oc1ccc(O)cc1	114%	82.7%	99.7%	112%	–	107%	103%	–
OC1CCCc2ccccc21 (stereo not given)	101%	98.1%	104%	107%	–	111%	109%	119%
CCOC(=O)/C(=C/c1ccc(OC)cc1)N(CC)CC	92.6%	108%	110%	103%	–	101%	104%	111%
O=[N+]([O-])c1cccc(N=Nc2ccc(O)cc2O)c1	54%	49.8%	87.3%	55.7%	–	14.3%	90.9%	–
CCCCCCCCCCC(C)Br (stereo not given)	99.2%	105%	99.6%	106%	–	100%	107%	–
Cc1nc2c(ccc3ccccc32)s1	102%	109%	115%	107%	–	103%	117%	75.1%
O=[N+]([O-])c1ccc(Sc2ccncn2)c([N+](=O)[O-])c1	48.3%	74.9%	8.62% (active)	23%	–	20.1%	76.2%	–
CC(=O)NC(N)=S	124%	117%	117%	101%	–	111%	107%	100%
NC(=O)N/N=C\c1ccco1	107%	94.9%	118%	107%	–	101%	113%	99.3%
C[C@]12CC[C@@H]3c4ccc(OCC(=O)O)cc4CC[C@H]3[C@@H]1CCC2=O	114%	102%	116%	102%	–	103%	105%	–
